Experimental data published in PubChem BioAssay (EPA / NIEHS).
Some compounds were tested as several samples or in several runs, with calls that do not always agree. Active and inactive are the calls of the source. Rule for the calls: active = hit-call score of the fitted dose curve at least 0.9, where 1 is the maximum; inactive = score below 0.9.

Columns and labels:
[1] = read-out: Macrophage colony-stimulating factor (MCSF), CSF1 (gene 1435); test: BSK_hDFCGF_MCSF: BioMAP Diversity Plus: hDFCGF Assay for Macrophage colony-stimulating factor (MCSF) Biomarker Activity (AID 2283060); conditions: primary human foreskin fibroblasts; actives raise or lower the signal
Summary of the method: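 Human foreskin primary fibroblasts were treated with test chemical for 24 h, and M-CSF was then measured by ELISA. Data were fitted bidirectionally against DMSO as the negative control and activity baseline.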

[2] = BSK_hDFCGF_SRB: Viability Assessment in the BioMAP Diversity Plus: hDFCGF Assay (AID 2283061); conditions: primary human foreskin fibroblasts;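 note: cells exposed to compound for 24 h before the read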
Summary of the method: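 Human foreskin primary fibroblasts were treated with compound and assessed 24 h after dosing. Total protein was measured by sulforhodamine B staining (0.1% SRB after 10% TCA fixation, 560 nm read) as a cytotoxicity marker, with bidirectional fitting against DMSO baseline.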

[3] = read-out: TIMP metallopeptidase inhibitor 1 (TIMP1), TIMP1 (gene 7076); test: BSK_hDFCGF_TIMP1: BioMAP Diversity Plus: hDFCGF Assay for TIMP metallopeptidase inhibitor 1 (TIMP1) Biomarker Activity (AID 2283062); conditions: primary human foreskin fibroblasts; actives raise or lower the signal
Summary of the method: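 Primary human foreskin fibroblasts in the hDFCGF system were dosed with compound for 24 h, then TIMP-1 was measured by ELISA. Activity was fitted bidirectionally relative to DMSO control; parallel SRB staining assessed cytotoxicity.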

[4] = read-out: Monokine induced gamma interferon (MIG), CXCL9 (gene 4283); test: BSK_hDFCGF_MIG: BioMAP Diversity Plus: hDFCGF Assay for Monokine induced gamma interferon (MIG) Biomarker Activity (AID 2283063); conditions: primary human foreskin fibroblasts; actives raise or lower the signal
Summary of the method: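 ELISA read-out of MIG from primary human dermal fibroblasts 24 h post-dosing. Gain or loss of signal fitted bidirectionally, DMSO as baseline.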

[5] = read-out: Matrix Metallopeptidase 1 (MMP1), MMP1 (gene 4312); test: BSK_hDFCGF_MMP1: BioMAP Diversity Plus: hDFCGF Assay for Matrix Metallopeptidase 1 (MMP1) Biomarker Activity (AID 2283064); conditions: primary human foreskin fibroblasts; actives raise or lower the signal
Summary of the method: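 Primary human foreskin fibroblasts in the hDFCGF system were dosed with test chemical, and MMP1 was measured by ELISA 24 h later. Values come from bidirectional curve fitting against the DMSO baseline.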

[6] = read-out: Vascular cell adhesion molecule 1 (VCAM1), VCAM1 (gene 7412); test: BSK_hDFCGF_VCAM1: BioMAP Diversity Plus: hDFCGF Assay for Vascular cell adhesion molecule 1 (VCAM1) Biomarker Activity (AID 2283065); conditions: primary human foreskin fibroblasts; actives raise or lower the signal;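 for AC50: VCAM-1 protein level quantified by ELISA after 24 h chemical exposure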
Summary of the method: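 Primary human foreskin fibroblasts (hDFCGF system) were dosed with chemical and VCAM-1 was measured by ELISA 24 h later. Bidirectional curve fitting used DMSO as negative control and activity baseline.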

[7] = read-out: Plasminogen activator inhibitor-1 (PAI1), SERPINE1 (gene 5054); test: BSK_hDFCGF_PAI1: BioMAP Diversity Plus: hDFCGF Assay for Plasminogen activator inhibitor-1 (PAI1) Biomarker Activity (AID 2283066); conditions: primary human foreskin fibroblasts; actives raise or lower the signal
Summary of the method: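 Human foreskin fibroblast primary cells, 24 h chemical exposure; PAI-1 measured by ELISA. Bidirectional fitting relative to DMSO; parallel cultures stained with SRB for total protein to flag overt cytotoxicity.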

[8] = read-out: Intercellular Adhesion Molecule 1 (ICAM1), ICAM1 (gene 3383); test: BSK_KF3CT_ICAM1: BioMAP Diversity Plus: KF3CT Assay for Intercellular Adhesion Molecule 1 (ICAM1) Biomarker Activity (AID 2283067); conditions: primary human keratinocytes with fibroblasts; actives raise or lower the signal
Summary of the method: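 Human keratinocyte plus foreskin fibroblast primary co-culture was exposed to chemical for 24 h. ICAM-1 was then quantified by ELISA, and the data were fit bidirectionally against DMSO as the negative control and baseline.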

[9] = read-out: Interferon-gamma inducible Protein 10 (IP10), CXCL10 (gene 3627); test: BSK_KF3CT_IP10: BioMAP Diversity Plus: KF3CT Assay for Interferon-gamma inducible Protein 10 (IP10) Biomarker Activity (AID 2283068); conditions: primary human keratinocytes with fibroblasts; actives raise or lower the signal
Summary of the method: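 KF3CT co-culture (keratinocytes + foreskin fibroblasts), 24 h compound, IP-10 by ELISA; bidirectional fit vs DMSO baseline.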

[10] = BSK_KF3CT_SRB: Viability Assessment in the BioMAP Diversity Plus: KF3CT Assay (AID 2283069); conditions: primary human keratinocytes with fibroblasts;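 note: fitted for both signal gain and loss against DMSO baseline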
Summary of the method: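 Human primary keratinocyte plus foreskin fibroblast co-culture exposed to chemicals for 24 h. Total protein measured by 0.1% sulforhodamine B staining after 10% TCA fixation, read at 560 nm; bidirectional fitting versus DMSO baseline.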

[11] = read-out: Transforming growth factor beta 1 (TGFb1), TGFB1 (gene 7040); test: BSK_KF3CT_TGFb1: BioMAP Diversity Plus: KF3CT Assay for Transforming growth factor beta 1 (TGFb1) Biomarker Activity (AID 2283072); conditions: primary human keratinocytes with fibroblasts; actives raise or lower the signal
Summary of the method: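 Human keratinocyte/foreskin fibroblast co-culture; TGF-b1 measured by ELISA 24 h after dosing, fitted bidirectionally versus DMSO. Cytotoxicity checked in parallel cultures by total protein (SRB staining, 560 nm).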

[12] = read-out: Matrix Metallopeptidase 9 (MMP9), MMP9 (gene 4318); test: BSK_KF3CT_MMP9: BioMAP Diversity Plus: KF3CT Assay for Matrix Metallopeptidase 9 (MMP9) Biomarker Activity (AID 2283074); conditions: primary human keratinocytes with fibroblasts; actives raise or lower the signal;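 for AC50: MMP9 protein level quantified by ELISA in the co-culture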
Summary of the method: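 Keratinocyte plus foreskin fibroblast human primary skin co-culture was dosed with chemical and MMP-9 was quantified by ELISA 24 h later. Bidirectional curve fitting used DMSO as negative control and activity baseline.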

[13] = read-out: urokinase plasminogen activator (uPA), PLAU (gene 5328); test: BSK_KF3CT_uPA: BioMAP Diversity Plus: KF3CT Assay for urokinase plasminogen activator (uPA) Biomarker Activity (AID 2283075); conditions: primary human keratinocytes with fibroblasts; actives raise or lower the signal
Summary of the method: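 Human keratinocyte plus foreskin fibroblast primary co-culture exposed to chemical for 24 h. uPA levels were quantified by ELISA, and activity was fitted bidirectionally against a DMSO negative-control baseline.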

CD40, CD40 (gene 958) = test: BSK_LPS_CD40: BioMAP Diversity Plus: LPS Assay for CD40 Biomarker Activity (AID 2283076); conditions: primary human HUVEC with PBMC; actives raise or lower the signal
Summary of the method: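 Primary human umbilical vein endothelial cells co-cultured with peripheral blood mononuclear cells, LPS-stimulated, were dosed with chemical and read 24 h later. CD40 levels were measured by ELISA and fitted bidirectionally against DMSO as negative control and baseline.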

[14] = read-out: E-selectin (Homo sapiens) (UniProt P16581); test: BSK_LPS_Eselectin: BioMAP Diversity Plus: LPS Assay for Eselectin Biomarker Activity (AID 2283077); conditions: primary human HUVEC with PBMC; actives raise or lower the signal
Summary of the method: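 Human umbilical vein endothelial cells co-cultured with peripheral blood mononuclear cells under LPS stimulation; E-selectin measured by ELISA 24 h after chemical dosing. Activity fitted bidirectionally against DMSO as negative control and baseline.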

[15] = read-out: Interleukin-8 (IL8), CXCL8 (gene 3576); test: BSK_LPS_IL8: BioMAP Diversity Plus: LPS Assay for Interleukin-8 (IL8) Biomarker Activity (AID 2283078); conditions: primary human HUVEC with PBMC; actives raise or lower the signal
Summary of the method: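 Human umbilical vein endothelial cells co-cultured with PBMC were stimulated with LPS; IL-8 levels were measured by ELISA 24 h after chemical dosing. Activity was fitted bidirectionally against DMSO as negative control and baseline.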

[16] = BSK_LPS_SRB: Viability Assessment in the BioMAP Diversity Plus: LPS Assay (AID 2283079); conditions: primary human HUVEC with PBMC;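 note: total protein by sulforhodamine B absorbance as a cytotoxicity measure; measured one day after compound addition; fitted in both directions against DMSO so loss or gain of signal counts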
Summary of the method: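 Human umbilical vein endothelial cells co-cultured with PBMC (LPS system) were dosed for 24 h. Total protein was stained with 0.1% sulforhodamine B after 10% TCA fixation, read at 560 nm, and fitted bidirectionally against DMSO baseline.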

[17] = read-out: TIMP metallopeptidase inhibitor 2 (TIMP2), TIMP2 (gene 7077); test: BSK_KF3CT_TIMP2: BioMAP Diversity Plus: KF3CT Assay for TIMP metallopeptidase inhibitor 2 (TIMP2) Biomarker Activity (AID 2283071); conditions: primary human keratinocytes with fibroblasts; actives raise or lower the signal
Summary of the method: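 Co-culture of human primary keratinocytes and foreskin fibroblasts, measured 24 h after chemical dosing. TIMP-2 quantified by ELISA and fitted in both directions relative to DMSO. Cytotoxicity checked in parallel cultures by SRB total-protein staining.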

[18] = read-out: C-C motif chemokine 2 (Homo sapiens) (UniProt P13500); test: BSK_KF3CT_MCP1: BioMAP Diversity Plus: KF3CT Assay for Monocyte Chemoattractant Protein 1 (MCP1/CCL2) Biomarker Activity (AID 2283073); conditions: primary human keratinocytes with fibroblasts; actives raise or lower the signal
Summary of the method: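 Human keratinocyte plus foreskin fibroblast primary co-culture exposed to chemical for 24 h. MCP-1 levels measured by ELISA. Bidirectional curve fitting relative to DMSO negative control as baseline.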

Measured: AC50

Chain of E-selectin (Homo sapiens) (P16581 whole entry, looked up): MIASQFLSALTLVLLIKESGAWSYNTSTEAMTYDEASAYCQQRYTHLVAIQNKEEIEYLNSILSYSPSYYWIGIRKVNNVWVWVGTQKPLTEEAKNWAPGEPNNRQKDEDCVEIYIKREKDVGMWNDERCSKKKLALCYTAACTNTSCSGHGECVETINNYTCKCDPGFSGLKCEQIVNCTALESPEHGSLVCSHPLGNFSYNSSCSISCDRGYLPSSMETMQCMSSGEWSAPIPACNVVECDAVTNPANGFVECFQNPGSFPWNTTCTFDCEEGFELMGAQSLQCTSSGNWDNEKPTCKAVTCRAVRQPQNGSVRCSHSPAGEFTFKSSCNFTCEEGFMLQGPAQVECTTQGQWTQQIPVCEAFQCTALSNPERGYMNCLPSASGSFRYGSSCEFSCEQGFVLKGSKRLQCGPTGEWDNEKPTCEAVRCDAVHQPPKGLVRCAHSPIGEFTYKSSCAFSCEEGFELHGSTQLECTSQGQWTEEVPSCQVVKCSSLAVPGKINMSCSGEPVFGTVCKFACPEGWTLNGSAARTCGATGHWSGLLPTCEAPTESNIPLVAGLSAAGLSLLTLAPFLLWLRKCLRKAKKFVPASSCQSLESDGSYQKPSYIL

CCOC(C=C(C)CCC=C(C)C)OCC
inactive: [8] | [15]
active: [1] 32.8 µM | [2] 33.2 µM | [3] 20 µM | [4] 27.3 µM | [5] 32.4 µM | [6] 20 µM | [7] 20 µM | [9] 34.5 µM | [10] 34.8 µM | [11] 3.97 µM | [12] 20 µM | [13] 3.97 µM | CD40, CD40 (gene 958) 30 µM | [14] 35 µM | [16] 31.9 µM

NC(=O)C(F)(F)C(F)(F)C(F)(F)C(F)F
active: [15] 22.7 µM
inactive: [1] | [2] | [3] | [4] | [5] | [6] | [7] | [8] | [9] | [10] | [17] | [18] | [12] | [13] | CD40, CD40 (gene 958) | [14] | [15] | [16]

Cc1ccc(O)c(-n2nc3ccccc3n2)c1
not listed: [17]
inactive: all other assays above

O=C(O)C(F)(F)C(F)(F)C(F)(F)C(F)(F)C(F)(F)C(F)(F)C(F)F
active: [3] 0.223 µM | [15] 30 µM
inactive: [1] | [3] | [4] | [5] | [6] | [7] | [8] | [9] | [10] | [17] | [18] | [12] | [13] | CD40, CD40 (gene 958) | [14] | [15] | [16]

OCCCCC(F)(F)C(F)(F)C(F)(F)C(F)(F)F
not listed: [11]
inactive: all other assays above
